This passage reports binding signal results from publication PMC7862700, “An all-to-all approach to the identification of sequence-specific readers for epigenetic DNA modifications on cytosine”.

Common to all, as to test: DAPPL (digital affinity profiling via proximity ligation, sequencing); 10 mM Tris-HCl pH 7.5, 50 mM NaCl, 1 mM DTT, 4% glycerol, room temperature, 30 min; GST-TFs on glutathione beads, 16-mer random dsDNA library, 0.1% formaldehyde crosslink after washing; high values mean tight binding
One experiment addresses T1, FEV (Homo sapiens, UniProt Q99581 1-238).
T1 sequence: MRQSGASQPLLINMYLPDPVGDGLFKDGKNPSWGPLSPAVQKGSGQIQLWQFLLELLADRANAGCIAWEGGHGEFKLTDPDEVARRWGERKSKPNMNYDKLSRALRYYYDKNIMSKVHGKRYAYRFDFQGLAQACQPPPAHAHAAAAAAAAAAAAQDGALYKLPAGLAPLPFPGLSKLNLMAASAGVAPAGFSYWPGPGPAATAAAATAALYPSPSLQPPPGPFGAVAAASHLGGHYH
As to conditions: protein: recombinant; tags: N-terminal GST; dsDNA, one strand shown. Put shortly: (§1)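 A tag-only sample was pooled with DNA-barcoded human transcription factors that had been expressed in yeast as GST fusions and captured on glutathione beads. The pools were incubated for 30 min at room temperature with 200 nmole of a random double-stranded 16-mer DNA library in Tris/NaCl/DTT/glycerol buffer, then washed, crosslinked with 0.1% formaldehyde, proximity-ligated (BsaI/T4 ligase, 1 h, 37 °C), PCR-amplified and sequenced on an Illumina NextSeq500. Binding signal is each hexamer's read frequency for a factor divided by its frequency for the tag-only sample.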

For a further experiment, the target named is ETV5 (Homo sapiens, UniProt P41161 1-510). As to conditions: protein: recombinant; tags: N-terminal GST; dsDNA, one strand shown. Summed up:
as §1

In another experiment the target is HSF1 (Homo sapiens, UniProt Q00613 1-529). The following applies: protein: recombinant; tags: N-terminal GST; chain copies: 3; dsDNA, one strand shown. Summed up:
as §1

A further experiment deals with T2, SPIC (Homo sapiens, UniProt Q8N5J4 1-248).
T2 sequence: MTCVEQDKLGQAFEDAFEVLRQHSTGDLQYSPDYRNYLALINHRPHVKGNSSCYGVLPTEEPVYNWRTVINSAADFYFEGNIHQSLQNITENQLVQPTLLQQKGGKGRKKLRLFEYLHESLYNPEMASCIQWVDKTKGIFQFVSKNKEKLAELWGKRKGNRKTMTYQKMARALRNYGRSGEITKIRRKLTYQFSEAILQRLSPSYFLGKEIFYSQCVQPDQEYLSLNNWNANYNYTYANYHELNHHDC
As to conditions: protein: recombinant; tags: N-terminal GST; dsDNA, one strand shown. Summed up:
as §1

A further experiment concerns the target ELF4 (Homo sapiens, UniProt Q99607 1-663). As to conditions: protein: recombinant; tags: N-terminal GST; dsDNA, one strand shown. Put shortly: as §1
For a further experiment, the target named is T3, ELK4 (Homo sapiens, UniProt P28324-2 1-405).
T3 sequence: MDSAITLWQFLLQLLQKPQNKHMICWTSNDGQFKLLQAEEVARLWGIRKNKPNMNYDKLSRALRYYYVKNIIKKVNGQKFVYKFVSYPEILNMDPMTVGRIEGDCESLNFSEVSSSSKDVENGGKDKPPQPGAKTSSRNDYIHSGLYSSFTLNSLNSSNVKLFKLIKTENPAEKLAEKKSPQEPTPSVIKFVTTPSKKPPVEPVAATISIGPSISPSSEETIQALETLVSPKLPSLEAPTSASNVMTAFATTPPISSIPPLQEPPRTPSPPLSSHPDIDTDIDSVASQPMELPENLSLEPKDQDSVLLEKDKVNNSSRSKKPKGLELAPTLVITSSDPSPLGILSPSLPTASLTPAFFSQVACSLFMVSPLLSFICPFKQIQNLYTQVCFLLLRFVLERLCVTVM
As to conditions: protein: recombinant; tags: N-terminal GST; dsDNA, one strand shown. Put shortly: as §1

The next experiment deals with T4, ETV2 (Homo sapiens, UniProt O00321 1-342).
T4 sequence: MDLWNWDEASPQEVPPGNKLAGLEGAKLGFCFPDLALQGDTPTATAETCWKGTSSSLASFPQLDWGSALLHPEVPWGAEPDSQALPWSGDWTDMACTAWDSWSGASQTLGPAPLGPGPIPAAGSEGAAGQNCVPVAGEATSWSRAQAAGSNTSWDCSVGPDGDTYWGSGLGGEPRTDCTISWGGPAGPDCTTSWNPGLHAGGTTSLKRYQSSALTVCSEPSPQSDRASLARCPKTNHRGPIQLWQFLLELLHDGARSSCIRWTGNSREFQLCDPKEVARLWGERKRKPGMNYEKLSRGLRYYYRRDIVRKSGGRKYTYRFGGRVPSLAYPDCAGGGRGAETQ
As to conditions: protein: recombinant; tags: N-terminal GST; dsDNA, one strand shown. Summed up: as §1

Another experiment deals with T5, ELF3 (Homo sapiens, UniProt P78545 1-371).
T5 sequence: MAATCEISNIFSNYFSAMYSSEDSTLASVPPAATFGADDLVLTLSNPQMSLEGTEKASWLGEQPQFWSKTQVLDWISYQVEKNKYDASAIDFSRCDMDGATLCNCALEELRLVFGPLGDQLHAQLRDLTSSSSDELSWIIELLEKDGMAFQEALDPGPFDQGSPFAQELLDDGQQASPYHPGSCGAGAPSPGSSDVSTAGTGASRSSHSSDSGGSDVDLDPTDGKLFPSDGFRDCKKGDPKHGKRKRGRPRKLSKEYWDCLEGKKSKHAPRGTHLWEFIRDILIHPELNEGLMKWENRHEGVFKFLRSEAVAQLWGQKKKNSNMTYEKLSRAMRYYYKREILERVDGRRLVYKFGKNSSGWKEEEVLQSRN
As to conditions: protein: recombinant; tags: N-terminal GST; dsDNA, one strand shown. Put shortly:
as §1

In a further experiment the target is CRX (Homo sapiens, UniProt O43186 1-299). The following applies: protein: recombinant; tags: N-terminal GST; dsDNA, one strand shown. Put shortly:
as §1

Another experiment has as its target ETV1 (Homo sapiens, UniProt P50549 1-477). The following applies: protein: recombinant; tags: N-terminal GST; dsDNA, one strand shown. Summed up: as §1
The next experiment deals with T6, ERF (Homo sapiens, UniProt P50548 1-548).
T6 sequence: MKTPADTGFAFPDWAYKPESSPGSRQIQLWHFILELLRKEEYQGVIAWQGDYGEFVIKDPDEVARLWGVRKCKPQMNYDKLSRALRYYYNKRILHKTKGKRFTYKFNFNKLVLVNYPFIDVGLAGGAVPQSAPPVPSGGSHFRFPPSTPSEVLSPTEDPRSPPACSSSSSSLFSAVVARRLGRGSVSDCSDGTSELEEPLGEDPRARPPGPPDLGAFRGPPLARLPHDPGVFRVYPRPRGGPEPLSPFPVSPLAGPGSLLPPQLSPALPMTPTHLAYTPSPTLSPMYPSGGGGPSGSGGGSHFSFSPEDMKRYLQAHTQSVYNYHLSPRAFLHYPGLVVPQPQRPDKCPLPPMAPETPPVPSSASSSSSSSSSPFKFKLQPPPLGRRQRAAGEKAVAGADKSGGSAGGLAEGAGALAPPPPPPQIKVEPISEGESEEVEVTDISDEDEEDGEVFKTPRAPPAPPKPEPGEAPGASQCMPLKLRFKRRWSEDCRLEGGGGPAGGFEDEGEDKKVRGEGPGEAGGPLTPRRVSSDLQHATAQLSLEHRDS
As to conditions: protein: recombinant; tags: N-terminal GST; dsDNA, one strand shown. Summed up:
as §1

A further experiment concerns the target T7, ETV3L (Homo sapiens, UniProt Q6ZN32 1-361).
T7 sequence: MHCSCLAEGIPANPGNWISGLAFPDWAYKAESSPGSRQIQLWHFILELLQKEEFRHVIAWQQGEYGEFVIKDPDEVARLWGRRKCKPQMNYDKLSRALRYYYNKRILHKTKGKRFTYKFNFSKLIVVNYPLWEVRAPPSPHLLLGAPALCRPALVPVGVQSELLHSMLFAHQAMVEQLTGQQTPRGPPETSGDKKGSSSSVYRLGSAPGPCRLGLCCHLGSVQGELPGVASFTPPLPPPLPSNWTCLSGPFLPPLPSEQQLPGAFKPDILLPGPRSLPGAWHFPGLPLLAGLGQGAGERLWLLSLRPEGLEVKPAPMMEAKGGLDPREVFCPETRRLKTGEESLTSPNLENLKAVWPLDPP
As to conditions: protein: recombinant; tags: N-terminal GST; dsDNA, one strand shown. Put shortly:
as §1

The target of the next experiment is T8, ETS2 (Homo sapiens, UniProt P15036 1-469).
T8 sequence: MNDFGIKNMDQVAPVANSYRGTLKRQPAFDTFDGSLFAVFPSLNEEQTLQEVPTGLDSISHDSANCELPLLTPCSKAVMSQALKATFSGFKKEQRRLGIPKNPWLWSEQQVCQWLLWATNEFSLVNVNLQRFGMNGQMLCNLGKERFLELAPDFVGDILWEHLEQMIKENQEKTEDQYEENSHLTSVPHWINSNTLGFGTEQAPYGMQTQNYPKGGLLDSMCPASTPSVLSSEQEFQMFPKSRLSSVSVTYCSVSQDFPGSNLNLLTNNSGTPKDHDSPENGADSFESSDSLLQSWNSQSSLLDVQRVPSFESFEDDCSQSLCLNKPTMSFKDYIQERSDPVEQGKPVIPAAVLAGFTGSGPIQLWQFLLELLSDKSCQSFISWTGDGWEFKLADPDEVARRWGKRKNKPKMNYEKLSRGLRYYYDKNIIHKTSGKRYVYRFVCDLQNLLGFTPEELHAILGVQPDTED
As to conditions: protein: recombinant; tags: N-terminal GST; dsDNA, one strand shown. Summed up: as §1

The next experiment addresses T9, SPDEF (Homo sapiens, UniProt O95238 1-335).
T9 sequence: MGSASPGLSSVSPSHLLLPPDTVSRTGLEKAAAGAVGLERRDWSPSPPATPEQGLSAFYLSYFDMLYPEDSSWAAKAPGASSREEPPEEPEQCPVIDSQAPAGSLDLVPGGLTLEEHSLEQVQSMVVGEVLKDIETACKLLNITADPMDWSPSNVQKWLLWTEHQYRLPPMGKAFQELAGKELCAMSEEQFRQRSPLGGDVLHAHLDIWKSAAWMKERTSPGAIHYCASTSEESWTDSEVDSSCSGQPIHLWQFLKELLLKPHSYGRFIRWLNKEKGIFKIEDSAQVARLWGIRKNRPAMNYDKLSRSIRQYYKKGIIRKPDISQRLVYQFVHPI
As to conditions: protein: recombinant; tags: N-terminal GST; dsDNA, one strand shown. Put shortly:
as §1

Another experiment deals with T10, ETV7 (Homo sapiens, UniProt Q9Y603 1-341).
T10 sequence: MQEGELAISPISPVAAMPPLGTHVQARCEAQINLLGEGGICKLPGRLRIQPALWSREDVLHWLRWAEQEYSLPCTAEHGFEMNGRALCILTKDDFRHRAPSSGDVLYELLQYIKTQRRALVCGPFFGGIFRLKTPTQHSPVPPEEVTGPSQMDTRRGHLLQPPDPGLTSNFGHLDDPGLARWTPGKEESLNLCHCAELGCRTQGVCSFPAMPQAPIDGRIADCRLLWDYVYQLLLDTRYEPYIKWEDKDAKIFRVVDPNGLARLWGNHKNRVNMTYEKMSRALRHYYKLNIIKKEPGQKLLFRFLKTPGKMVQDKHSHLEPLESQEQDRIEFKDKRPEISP
As to conditions: protein: recombinant; tags: N-terminal GST; dsDNA, one strand shown. Summed up:
as §1

Another experiment addresses T11, ELF5 (Homo sapiens, UniProt Q9UKW6-2 1-255).
T11 sequence: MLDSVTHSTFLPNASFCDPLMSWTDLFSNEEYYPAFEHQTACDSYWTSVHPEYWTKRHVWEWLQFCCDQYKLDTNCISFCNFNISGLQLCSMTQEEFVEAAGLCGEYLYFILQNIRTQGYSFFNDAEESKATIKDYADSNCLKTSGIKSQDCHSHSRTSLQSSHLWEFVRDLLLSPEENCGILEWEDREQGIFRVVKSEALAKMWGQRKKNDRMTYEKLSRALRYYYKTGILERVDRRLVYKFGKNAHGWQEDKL
As to conditions: protein: recombinant; tags: N-terminal GST; dsDNA, one strand shown. Summed up: as §1

A further experiment has as its target T12, ETV3 (Homo sapiens, UniProt P41162-2 1-143).
T12 sequence: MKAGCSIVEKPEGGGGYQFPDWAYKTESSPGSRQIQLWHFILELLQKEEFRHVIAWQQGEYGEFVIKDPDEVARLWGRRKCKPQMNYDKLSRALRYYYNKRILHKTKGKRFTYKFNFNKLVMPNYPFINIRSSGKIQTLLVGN
The following applies: protein: recombinant; tags: N-terminal GST; dsDNA, one strand shown. Summed up:
as §1

The next experiment concerns the target ETV6 (Homo sapiens, UniProt P41212 1-452). As to conditions: protein: recombinant; tags: N-terminal GST; dsDNA, one strand shown. Put shortly:
as §1

Sequence of CRX (O43186 whole entry): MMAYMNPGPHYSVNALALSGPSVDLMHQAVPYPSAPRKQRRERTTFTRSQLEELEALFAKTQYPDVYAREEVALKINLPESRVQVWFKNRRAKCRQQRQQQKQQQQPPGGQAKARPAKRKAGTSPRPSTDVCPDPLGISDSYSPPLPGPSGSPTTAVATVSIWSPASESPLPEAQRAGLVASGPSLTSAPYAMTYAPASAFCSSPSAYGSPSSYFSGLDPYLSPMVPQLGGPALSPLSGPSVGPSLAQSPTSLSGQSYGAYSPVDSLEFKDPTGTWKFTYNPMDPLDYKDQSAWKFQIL
Sequence of ETV5 (P41161 whole entry): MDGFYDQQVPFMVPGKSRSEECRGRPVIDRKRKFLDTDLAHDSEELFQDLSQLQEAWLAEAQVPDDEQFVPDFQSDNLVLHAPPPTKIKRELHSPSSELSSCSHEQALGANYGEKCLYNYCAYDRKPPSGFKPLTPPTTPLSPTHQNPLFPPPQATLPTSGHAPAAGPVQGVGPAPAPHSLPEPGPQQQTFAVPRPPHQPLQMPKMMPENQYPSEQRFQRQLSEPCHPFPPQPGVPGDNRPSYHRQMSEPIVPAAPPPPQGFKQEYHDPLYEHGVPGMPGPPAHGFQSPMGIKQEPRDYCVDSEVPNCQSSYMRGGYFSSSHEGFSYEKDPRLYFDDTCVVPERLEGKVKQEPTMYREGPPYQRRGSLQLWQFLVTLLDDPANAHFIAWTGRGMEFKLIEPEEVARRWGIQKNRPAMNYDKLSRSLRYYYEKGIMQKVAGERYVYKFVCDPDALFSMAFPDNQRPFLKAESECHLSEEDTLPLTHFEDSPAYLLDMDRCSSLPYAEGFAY
Sequence of ELF4 (Q99607 whole entry): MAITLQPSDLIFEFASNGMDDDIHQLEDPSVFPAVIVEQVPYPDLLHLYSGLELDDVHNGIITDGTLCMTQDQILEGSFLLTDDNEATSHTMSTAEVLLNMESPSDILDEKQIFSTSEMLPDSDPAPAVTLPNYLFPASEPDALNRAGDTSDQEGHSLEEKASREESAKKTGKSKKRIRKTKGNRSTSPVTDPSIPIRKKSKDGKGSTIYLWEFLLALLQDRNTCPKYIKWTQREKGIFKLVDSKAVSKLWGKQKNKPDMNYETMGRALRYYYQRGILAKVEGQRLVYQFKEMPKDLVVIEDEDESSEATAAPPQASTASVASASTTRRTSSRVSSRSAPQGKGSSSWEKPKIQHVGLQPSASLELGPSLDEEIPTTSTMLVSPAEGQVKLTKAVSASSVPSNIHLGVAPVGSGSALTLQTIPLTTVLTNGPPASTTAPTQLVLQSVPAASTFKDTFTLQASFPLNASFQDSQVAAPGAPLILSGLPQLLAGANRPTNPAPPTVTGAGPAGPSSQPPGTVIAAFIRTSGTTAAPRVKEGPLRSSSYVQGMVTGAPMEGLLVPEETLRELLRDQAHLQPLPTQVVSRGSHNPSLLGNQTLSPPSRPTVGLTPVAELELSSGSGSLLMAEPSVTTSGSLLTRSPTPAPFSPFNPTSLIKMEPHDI
Sequence of ETV1 (P50549 whole entry): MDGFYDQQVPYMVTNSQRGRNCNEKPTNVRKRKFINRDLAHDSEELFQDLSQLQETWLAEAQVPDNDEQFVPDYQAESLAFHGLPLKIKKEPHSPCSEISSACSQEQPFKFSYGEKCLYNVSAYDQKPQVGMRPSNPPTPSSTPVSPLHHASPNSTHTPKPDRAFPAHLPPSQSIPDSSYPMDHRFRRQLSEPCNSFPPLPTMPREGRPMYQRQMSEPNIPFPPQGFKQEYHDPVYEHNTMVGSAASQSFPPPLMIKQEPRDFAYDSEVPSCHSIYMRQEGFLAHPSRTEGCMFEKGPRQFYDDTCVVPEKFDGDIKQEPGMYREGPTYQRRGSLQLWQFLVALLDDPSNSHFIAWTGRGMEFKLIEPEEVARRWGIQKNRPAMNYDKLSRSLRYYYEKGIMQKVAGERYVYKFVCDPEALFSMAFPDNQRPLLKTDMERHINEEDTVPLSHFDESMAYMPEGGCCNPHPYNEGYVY
Sequence of HSF1 (Q00613 whole entry): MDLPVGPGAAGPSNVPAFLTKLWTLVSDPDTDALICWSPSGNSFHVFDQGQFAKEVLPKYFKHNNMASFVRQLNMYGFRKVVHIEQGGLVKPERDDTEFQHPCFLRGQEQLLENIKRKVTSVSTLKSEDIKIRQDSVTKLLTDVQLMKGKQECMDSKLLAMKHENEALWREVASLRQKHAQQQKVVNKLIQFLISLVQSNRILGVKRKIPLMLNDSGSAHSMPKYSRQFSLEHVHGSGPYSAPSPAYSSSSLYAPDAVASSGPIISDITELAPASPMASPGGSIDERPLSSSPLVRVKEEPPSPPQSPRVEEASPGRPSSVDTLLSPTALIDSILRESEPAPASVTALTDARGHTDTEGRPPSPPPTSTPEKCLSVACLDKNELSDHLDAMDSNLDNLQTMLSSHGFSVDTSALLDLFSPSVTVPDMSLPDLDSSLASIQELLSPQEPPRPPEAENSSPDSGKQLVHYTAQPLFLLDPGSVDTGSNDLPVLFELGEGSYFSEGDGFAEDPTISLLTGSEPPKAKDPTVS
Sequence of ETV6 (P41212 whole entry): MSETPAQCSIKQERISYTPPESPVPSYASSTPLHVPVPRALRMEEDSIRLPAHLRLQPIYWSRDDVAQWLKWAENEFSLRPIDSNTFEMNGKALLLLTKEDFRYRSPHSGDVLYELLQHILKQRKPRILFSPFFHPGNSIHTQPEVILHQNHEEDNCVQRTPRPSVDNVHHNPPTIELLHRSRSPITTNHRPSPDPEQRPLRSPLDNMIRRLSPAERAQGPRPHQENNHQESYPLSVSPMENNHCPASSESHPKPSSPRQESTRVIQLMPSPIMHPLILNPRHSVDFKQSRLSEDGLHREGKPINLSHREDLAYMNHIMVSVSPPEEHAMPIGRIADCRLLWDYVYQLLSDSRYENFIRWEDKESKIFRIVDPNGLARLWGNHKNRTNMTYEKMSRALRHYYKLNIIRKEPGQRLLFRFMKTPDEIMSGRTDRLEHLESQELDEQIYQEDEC

As for ATTGCG, the binding signal with FEV was 1.17 fold enrichment (6-mer frequency, TF over GST control); with ETV5, 1.24 fold enrichment (6-mer frequency, TF over GST control); with HSF1, 1.07 fold enrichment (6-mer frequency, TF over GST control); in the experiment with SPIC it was 1.29 fold enrichment (6-mer frequency, TF over GST control); in the experiment with ELF4 it was 1.25 fold enrichment (6-mer frequency, TF over GST control); with ELK4, 1.14 fold enrichment (6-mer frequency, TF over GST control). The binding signal with ETV2 was 1.59 fold enrichment (6-mer frequency, TF over GST control); with ELF3, 1.29 fold enrichment (6-mer frequency, TF over GST control); in the experiment with CRX, 1.12 fold enrichment (6-mer frequency, TF over GST control); in the experiment with ETV1 it was 1.29 fold enrichment (6-mer frequency, TF over GST control); with ERF, 1.35 fold enrichment (6-mer frequency, TF over GST control); with ETV3L, 1.29 fold enrichment (6-mer frequency, TF over GST control). Also, the binding signal was 1.27 fold enrichment (6-mer frequency, TF over GST control) with ETS2; 1.09 fold enrichment (6-mer frequency, TF over GST control) with SPDEF; 1.17 fold enrichment (6-mer frequency, TF over GST control) with ETV7; 1.21 fold enrichment (6-mer frequency, TF over GST control) in the experiment with ELF5; 1.16 fold enrichment (6-mer frequency, TF over GST control) with ETV3; 1.27 fold enrichment (6-mer frequency, TF over GST control) with ETV6.
